Compound activity from PubChem.
CYP2C9 act: CYP2C9 (human) activation. recombinant CYP2C9, luciferin-H conversion, luminescence; active compounds read high; factor 1 = untreated enzyme, 0 = blocked. P11712. 96,000 compounds, 1.4% hits. activation factor at 5 µM. AID 1024;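 active = activation factor of 2 or more for CYP2C9 at a 5 µM dose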
Target sequence (P11712 whole entry, looked up): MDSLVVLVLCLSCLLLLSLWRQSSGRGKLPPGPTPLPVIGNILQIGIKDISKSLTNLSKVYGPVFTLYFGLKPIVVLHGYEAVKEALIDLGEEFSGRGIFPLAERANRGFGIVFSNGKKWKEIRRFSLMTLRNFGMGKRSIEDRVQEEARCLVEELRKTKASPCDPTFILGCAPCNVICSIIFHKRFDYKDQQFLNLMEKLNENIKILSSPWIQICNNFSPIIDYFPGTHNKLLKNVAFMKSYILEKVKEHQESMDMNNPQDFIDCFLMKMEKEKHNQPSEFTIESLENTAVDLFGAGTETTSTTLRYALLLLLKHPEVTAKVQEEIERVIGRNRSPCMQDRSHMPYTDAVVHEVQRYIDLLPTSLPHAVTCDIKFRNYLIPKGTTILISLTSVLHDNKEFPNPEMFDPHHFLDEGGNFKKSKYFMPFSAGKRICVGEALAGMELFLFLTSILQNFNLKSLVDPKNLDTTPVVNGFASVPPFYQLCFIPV
hDAT+cocaine: modulates human dopamine transporter uptake under cocaine | 110,000 compounds, 1.3% hits | B-score at 10 µM | LLC-PK1 hDAT cells, [14C]-dopamine uptake with cocaine IC80; actives deviate in either direction | Q01959;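 active = Z score or B-score, a plate-position-corrected score, falls beyond the plate's 99.7% confidence bounds, in either direction; inactive = both scores lie inside the 99.7% bounds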
D1 allo mod: D1 dopamine receptor (human) allosteric modulation. P21728. HEK293 D1, CRE-luciferase, dopamine EC30 potentiation; actives deviate in either direction. B-score at 10 µM. 58,000 compounds, 5.9% hits. AID 641;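 active = luminescence count or its row- and column-corrected plate score outside the 99.7% band of the plate's sample wells, on either side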
CYP2C19 inh: blocks human cytochrome P450 2C19; P33261; CYP2C19 Supersomes, luciferin-H EGE luminescence, 30 min; inhibition, % at 5 µM; 96,000 compounds, 21% hits;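 active = CYP2C19 inhibition above a set limit at 5 µM in the primary screen, cut at about 50% in these data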
CYP2C9 inhib: inhibitors of human CYP2C9; inhibition, % at 5 µM; 96,000 compounds, 20% hits; CYP2C9 Supersomes, luciferin-H conversion, luminescence; P11712;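 active = blocking of liver enzyme CYP2C9 beyond about 50% at 5 µM, limit read from the data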
CYP2C19 act: cytochrome P450 2C19 (human) activation; recombinant CYP2C19, luciferin-H EGE luminescence; active compounds read high; 0 = fully inhibited enzyme, 1 = untreated enzyme; activation factor at 5 µM; 96,000 tested, under 10 active; AID 1025;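 active = activation factor of at least 2 at 5 µM in the primary screen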
Large screens that a line does not name were inactive. Only some compounds are listed: those with a hit (about 28% of all), similar ones and a draw of the others.

Cc1ccc(-c2cc(C(=O)NC3=NCCS3)c3cc(Br)ccc3n2)o1	CYP2C19 inh 52
COc1ccc(C(=O)OCC(=O)c2ccc(C3CCCCC3)cc2)cc1	none (no result: D1 allo mod)
O=C(NCCCN1CCOCC1)c1cc(-c2cccs2)on1	none
Cc1cccc(NC(=S)N2CCC(C(=O)c3ccc(F)cc3)CC2)c1C	none (no result: D1 allo mod)
CCOC(=O)Cn1ncc(-c2ccccc2)c1N	none (no result: CYP2C9 act, CYP2C19 inh, CYP2C9 inhib, CYP2C19 act)
CC(Nc1cccc2ccccc12)C(=O)N/N=C/c1ccccn1 (stereo not drawn)	CYP2C19 inh 86.0 (no result: D1 allo mod)
Cc1ccsc1/C=C1\CCc2ccccc2C1=O	CYP2C19 inh 93, CYP2C9 inhib 87 (no result: D1 allo mod)
CCC(C)NC(=O)CCS(=O)(=O)c1ccc(Br)s1 (stereo not drawn)	none (no result: hDAT+cocaine)
Cc1ccc(-c2nnn(CC(=O)Nc3cccc4c3CCCC4)n2)o1	CYP2C19 inh 52
NC(=O)CC1NC(=O)c2cc([N+](=O)[O-])cc(I)c2OCCC(C(N)=O)NC(=O)[C@@H]2CCCN2C1=O (stereo partly drawn)	none (no result: CYP2C9 act, D1 allo mod, CYP2C19 inh, CYP2C9 inhib, CYP2C19 act)
O=C(Nc1ccc(Cl)cc1)N1CCC(c2nc(-c3ccccc3Cl)no2)CC1	none (no result: D1 allo mod)
COC(=O)c1c(NC(=O)C2CCC2)sc(C(=O)N(C)C)c1C	none
COc1ccc(OC)c(NC(=O)CSc2nnc(Cc3cccn3C)n2CCc2ccccc2)c1	hDAT+cocaine 2.97
O=C(CN1CCN(S(=O)(=O)c2ccc(Br)cc2)CC1)Nc1ccc(F)cc1F	CYP2C19 inh 54.4
O=C(Cc1ccccc1)N/N=C/c1cccs1	none (no result: D1 allo mod)
Cc1ccc(-c2nnn(CC(=O)N3CCCc4ccccc43)n2)cc1	hDAT+cocaine -7.8 (no result: D1 allo mod)
CCOC(=O)c1c(NC(=O)CSc2nnc(C)c(=O)[nH]2)sc2c1CCCC2	CYP2C9 inhib 98.3 (no result: D1 allo mod)
Cc1ccc(N2CC(C(=O)NCCCn3ccnc3)CC2=O)cc1 (stereo not drawn)	CYP2C19 inh 85, CYP2C9 inhib 76
O=C(CSc1ccc(Cl)cc1)N1CCN(c2c(Cl)cccc2[N+](=O)[O-])CC1	CYP2C9 inhib 70.7 (no result: D1 allo mod)
Cc1noc(C)c1CSc1nnc(-c2c[nH]c3ccccc23)n1-c1ccc(Cl)cc1	none (no result: D1 allo mod)
COc1ccccc1NC(=O)c1ccc(Cl)c(S(=O)(=O)N2CCOCC2)c1	CYP2C9 inhib 51
COc1ccc(-n2c(N3CCN(C)CC3)nc3sc4c(c3c2=O)CCCCC4)cc1	CYP2C19 inh 64
CCOC(=O)c1[nH]c2ccc(OC)cc2c1N=CN(C)C	none
CCOC(=O)C(=O)Nc1ccc(S(=O)(=O)N2CCOCC2)cc1OC	none (no result: D1 allo mod)
CCCC(=O)Nc1nnc(CCN2CCCCC2)s1	none (no result: D1 allo mod)
N#CC(c1ccc(Cl)cc1)c1ccc(Cl)nn1 (stereo not drawn)	CYP2C19 inh 53.0 (no result: D1 allo mod)
CC(=O)c1c(C)[nH]c(C(=O)Nc2cc(C)cc(C)c2)c1C	CYP2C19 inh 58.0, CYP2C9 inhib 84.0 (no result: D1 allo mod)
CC(=O)NS(=O)(=O)c1ccc(NS(=O)(=O)c2ccc(F)cc2)cc1	CYP2C9 inhib 59.2
Cc1cccc(/N=C/c2c(O)n(-c3cc(Cl)ccc3N3CCOCC3)c(=O)c3ccccc23)n1	none (no result: CYP2C9 act, hDAT+cocaine, CYP2C19 inh, CYP2C9 inhib, CYP2C19 act)
CSc1ccccc1C(=O)NCC1CCCO1 (stereo not drawn)	none (no result: D1 allo mod)
Cc1cccc(-c2nc(=S)c3c(o2)CCCC3)c1	CYP2C9 act 2.5 (no result: D1 allo mod)
Cc1cc(NS(=O)(=O)c2ccc(NC(=O)Nc3ccc4c(c3)OCO4)cc2)no1	none (no result: CYP2C9 act, CYP2C19 inh, CYP2C9 inhib, CYP2C19 act)
COc1cccc(C2C3=C(CC(C)(C)CC3=O)OC(N)=C2[N+](=O)[O-])c1 (stereo not drawn)	none (no result: D1 allo mod)
Cc1ccccc1CSCC(=O)N/N=C/c1cccs1	CYP2C19 inh 61 (no result: D1 allo mod)
Cc1ccc(C)c(-c2cc(C(=O)Nc3sc(C)c(C)c3C(N)=O)c3ccccc3n2)c1	CYP2C9 inhib 96 (no result: D1 allo mod)
O=C(CN(Cc1ccccc1F)C(=O)Cn1nnc(-c2cccs2)n1)NCC1CCCO1 (stereo not drawn)	CYP2C19 inh 68, CYP2C9 inhib 63
O=C(NCCOc1ccccc1)c1cc2ccccc2o1	none
COc1ccc(C2CC(C(F)(F)F)n3nc(C(N)=O)c(Cl)c3N2)cc1OC (stereo not drawn)	CYP2C9 inhib 57.8
COc1ccc2oc(-c3ccccc3)c(C(N)=O)c2c1	none
N#Cc1c(C(F)(F)F)cc(-c2ccccc2)nc1SCC(=O)Nc1sc2c(c1C#N)CCC2	CYP2C9 inhib 71 (no result: D1 allo mod)
Cc1ccc(CCN2CC(C(=O)NCCCOC(C)C)CC2=O)cc1 (stereo not drawn)	none (no result: D1 allo mod)
CC1CCN(C(=O)CCc2ccc(S(=O)(=O)NC(C)C)cc2)CC1	CYP2C19 inh 53.0 (no result: D1 allo mod)
CC12CCC(C(=O)N3CCN(c4ccccc4)CC3)(CC1=O)C2(C)C (stereo not drawn)	CYP2C19 inh 53.7
O=C(OCc1ccccc1Cl)c1ccccc1C(=O)c1ccccc1	CYP2C19 inh 67 (no result: D1 allo mod)
CC(C)COC(=O)C(C#N)c1nc2ccccc2nc1N1CCN(Cc2ccccc2)CC1 (stereo not drawn)	none
NS(=O)(=O)c1cc(C(=O)N2CCc3ccccc32)c(Cl)cc1Cl	none (no result: D1 allo mod)
COc1ccc(NC(=O)c2nc[nH]c2C(=O)N(C)Cc2ccccc2)cc1	none (no result: CYP2C9 act, D1 allo mod, CYP2C19 inh, CYP2C9 inhib, CYP2C19 act)
CCc1c(C#N)c(SCc2c(C)noc2C)nc2c1C(=O)CC(C)(C)C2	none (no result: CYP2C9 act, hDAT+cocaine, CYP2C19 inh, CYP2C9 inhib, CYP2C19 act)
Cc1noc(C)c1CSc1nc2ccccc2nc1NS(=O)(=O)c1ccc(Cl)cc1	CYP2C9 inhib 87
CCOc1cc(/C=C2\C(=O)N(c3ccc(C(N)=O)cc3)N=C2C)ccc1OC(=O)c1cccs1	CYP2C19 inh 67 (no result: D1 allo mod)
O=C(Nc1cc(C(F)(F)F)ccc1N1CCOCC1)c1ccc[n+]([O-])c1	none (no result: D1 allo mod)
[N-]=[N+]=CC(=O)c1ccnc(C(=O)C=[N+]=[N-])c1	none
CCn1c(SCC(=O)Nc2sc3c(c2C#N)CCC(C(C)(C)C)C3)nnc1-c1ccco1 (stereo not drawn)	none (no result: D1 allo mod)
CCn1c(SCC(=O)N2CCN(c3ccc(F)cc3)CC2)nnc1-c1ccncc1	none (no result: D1 allo mod)
O=c1c([N+](=O)[O-])c(N2CCCCCC2)c2ccccc2n1-c1ccccc1	none (no result: D1 allo mod)
COc1cc(C(=O)N2CCN(c3cccc(C)c3C)CC2)cc(OC)c1OC	none (no result: CYP2C9 act, CYP2C19 inh, CYP2C9 inhib, CYP2C19 act)
Cn1c(SCC(=O)c2ccc3c(c2)OCCO3)nnc1C1CC1	none (no result: CYP2C9 act, D1 allo mod, CYP2C19 inh, CYP2C9 inhib, CYP2C19 act)
O=C(OCCNC(=O)c1ccc2ccccc2n1)c1ccc(F)cc1	none (no result: D1 allo mod)
CCOc1cc(/C=N/n2cnnc2)ccc1O	none
CCN(c1ccccc1)S(=O)(=O)c1cc(C(=O)O)ccc1C	none (no result: D1 allo mod)
CC(C)=C1C2CC2C2C(C(=O)O)C12 (stereo not drawn)	none (no result: D1 allo mod)
COc1ccc(N2CCN(Cc3nc(N)nc(Nc4ccc(C)c(Cl)c4)n3)CC2)cc1	CYP2C19 inh 59.0, CYP2C9 inhib 68.2
CCCS(=O)(=O)N1CCCC(C(=O)NCCCN2CCN(c3ccccc3F)CC2)C1 (stereo not drawn)	none
O=C(Nc1ccc2c(c1)OCO2)c1ccc(Br)o1	CYP2C19 inh 85.2, CYP2C9 inhib 59.7 (no result: D1 allo mod)
O=C(c1cc2ccccn2n1)N1CCN(Cc2ccccc2)CC1	CYP2C19 inh 95.8 (no result: D1 allo mod)
CCOC(=O)c1cc2c(ccn2C)n1Cc1ccccc1C	none
CCN(CC)CCNCc1ccc(-c2ccc(Cl)cc2)o1	none
CC(C)CCNC(=O)CN(Cc1ccc2c(c1)OCO2)C(=O)Cn1nnc(-c2cccs2)n1	CYP2C9 inhib 92
CCCCNC(=O)COC(=O)c1ccc(NS(=O)(=O)c2ccc3c(c2)OCCO3)cc1	CYP2C9 inhib 91 (no result: D1 allo mod)
